# According to PubChem BioAssay (NCATS):
# Results filed as inconclusive are left out. Entries that show only a call come without a potency. Activity calls are given as the source filed them. Calls come from the whole dose curve; as a rule, active = well fitted curve in the direction sought with a large enough effect; inconclusive = small, poorly fitted or top-dose-only effect, or another doubt; inactive = no such curve, though single readings can be large; an effect the other way counts as inactive or inconclusive.
# Assays:
# [1] = qHTS for Activators of p53 Stress Response Pathway screened against the NCATS CANVASS Library (AID 1347388); conditions: p53RE-bla HCT-116, beta-lactamase reporter, 16 h; series mostly up to 46.1 µM
# Method in brief: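 p53RE-bla HCT-116 cells (4000/well) were plated 5 h at 37C, exposed to compounds for 16 h at 37C over an 11-point concentration series, then loaded with CCF4 for 2 h at room temperature; 460/530 nm emission ratio read.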
# [2] = qHTS assay for small molecule disruptors of mitochondrial membrane potential screened against the NCATS CANVASS Library (AID 1347389); conditions: HepG2 mitochondrial membrane potential, m-MPI red/green ratio, 1.5 h; series mostly up to 46.1 µM; note: nearly all actives have a fitted effect of over 60% in size; note: potency is the fitted concentration of half-maximal effect
# Method in brief: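 Cells (HepG2) seeded the day before received compound or DMSO for 1 hr, then Mito-MPS dye for 30 min at 37C; emission at 590 nm over 535 nm gave the polarization signal.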
# [3] = qHTS for activators of dead-cell proteases activity screened against the NCATS CANVASS Library (AID 1347392); conditions: HepG2 cytotoxicity, dead-cell protease luminescence, 5 h; series mostly up to 46.1 µM;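 note: luminescence from protease leaking out of membrane-damaged cells cleaving impermeant substrate; rising signal means more cytotoxicity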
# Method in brief: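 Cytotoxicity in HepG2 cells was assessed by released protease cleaving AAF-aminoluciferin, with luminescence as signal. Exposure lasted 5 h at 37C across an 11-point series.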
# [4] = qHTS for inhibitors of ER calcium dysfunction: SERCaMP assay screened against the NCATS CANVASS Library (AID 1347393); conditions: SH-SY5Y GLuc-SERCaMP (Gaussia luciferase released on ER calcium loss) secretion, thapsigargin, luminescence; series mostly up to 76.6 µM; note: nearly all actives have a fitted effect of over 40% in size; note: potency is the fitted concentration of half-maximal effect
# Method in brief: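 qHTS in SH-SY5Y reporter cells: 16 h compound pretreatment, 4 h thapsigargin, then secreted Gaussia luciferase measured by luminescence.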
# [5] = Vero-766 cells viability qHTS against the NCATS CANVASS Library: Counterscreen for Zika virus inhibition assay (AID 1347394); conditions: Vero 766 viability, CellTiter-Glo luminescence, 72 h; series mostly up to 46.1 µM; note: nearly all actives have a fitted effect of over 60% in size; note: potency is the fitted concentration of half-maximal effect
# Method in brief: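 Counterscreen for toxicity: Vero 766 cells exposed 72 h to an 11-point compound series, viability by CellTiter-Glo.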
# [6] = qHTS for inhibitors of Wild type Zika virus screened against the NCATS CANVASS Library (AID 1347396); conditions: Vero cells, Zika virus CPE, CellTiter-Glo, 72 h; series mostly up to 45.9 µM;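 note: ATP luminescence of surviving cells so rescue from viral cell killing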
# Method in brief: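 Vero 766 (African green monkey) cells, 1000 per well, attached overnight, then compounds were added in an 11-point series before wild-type Zika virus infection. After 72 h at 37C, cell viability was read as CellTiter Glo luminescence.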
# [7] = Viability qHTS for inhibitors of the SERCaMP assay screened against the NCATS CANVASS Library (AID 1347400); conditions: SH-SY5Y SERCaMP cells viability, CellTiter-Glo, 48 h; series mostly up to 92.2 µM; note: nearly all actives have a fitted effect of over 70% in size; note: potency is the fitted concentration of half-maximal effect
# From the text: Natural products and their derivatives continue to be wellsprings of nascent therapeutic potential. However, many laboratories have limited resources for biological evaluation, leaving their previously isolated or synthesized compounds largely or completely untested. To address this issue, the Canvass library of natural products was assembled (https://tripod.nih.gov/canvass), in collaboration with academic and industry researchers, for quantitative high-throughput screening (qHTS) across a diverse set of cell-based and biochemical assays. The pure (>85% purity by liquid chromatography/mass spectrometry [LC/MS]) Canvass library of 346 natural products were submitted by 45 academic laboratories and companies around the world. We collected pure natural products to circumvent deconvolution and structure elucidation due to time and resource limitations. The library was formatted into 1536-well plates and evaluated in 50 qHTS (in an 11-pnt concentration series) bioassays with broad scope of disease-relevant mechanisms. The resulting data set from 50 different assays was then systematically analyzed to identify overall trends and specific natural products with interesting biological activities. […]
# SERCaMP Viability assay protocol: 1. […] Luminescence signal was obtained via the ViewLux plate reader (Perkin Elmer) using the clear emission filter and 1x binning, 2 seconds exposure settings.
# [8] = Redox Reaction Profiling qHTS: Assay Interference Panel against the NCATS CANVASS Library (AID 1347401); conditions: resazurin-DTT redox cycling, fluorescence, 15 min; series mostly up to 57.1 µM
# Method in brief: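 Quantitative HTS over an 11-point series was run in HEPES pH 7.3 with 50 mM NaCl, 200 uM DTT and 5 uM resazurin. Initial and 15-min resorufin fluorescence readings were taken.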
# [9] = qHTS to identify inhibitors of the type 1 interferon - major histocompatibility complex class I in skeletal muscle: primary screen against the NCATS LOPAC collection (AID 1347405); conditions: iHSKM muscle cells, IFN-b-induced MHC-I HiBiT luminescence, 24 h; series mostly up to 45.9 µM;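 note: human myoblasts with HiBiT tag on endogenous HLA-B stimulated by IFN-beta; lytic HiBiT luminescence reporting HLA-B protein level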; note: potency is the fitted concentration of half-maximal effect
# Method in brief: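 IFN-beta-stimulated (4 ng/ml) HLA-B HiBiT knock-in myoblasts, compound-treated 24 hrs up to 46 uM final; signal via LgBiT complementation and furimazine luminescence.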
compound,measurement,setting,value
O=C(O)c1cc(O)c(O)c(O)c1,outcome,[1],inactive
same,Potency,[2],inactive
same,outcome,[3],inactive
same,Potency,[4],inactive
same,Potency,[5],inactive
same,outcome,[6],inactive
same,Potency,[7],inactive
same,outcome,[8],inactive
O=c1cc(-c2ccccc2)oc2c(O)c(O)ccc12,outcome,[1],inactive
same,Potency,[2],18.6 µM (active)
same,outcome,[3],inactive
same,Potency,[4],38.4 µM (active)
same,Potency,[5],23.4 µM (active)
same,Potency,[7],34 µM (active)
same,outcome,[8],inactive
CCCCC#Cc1nc(NC)c2ncn([C@@H]3O[C@H](CO)[C@@H](O)[C@H]3O)c2n1,Potency,[9],inactive
N[C@@H](CC(=O)O)C(=O)O,Potency,[9],inactive
Brc1cc2c(cc1[C@H]1Nc3ccccc3[C@H]3C=CC[C@H]31)OCO2,Potency,[9],inactive
Oc1cc(O)cc(/C=C/c2ccc(O)c(O)c2)c1,Potency,[9],inactive
C=CC(C)=C[C@@]1(C)SC(=O)C(C)=C1O,Potency,[9],inactive
NCC1OC(O[C@H]2[C@H](O)[C@@H](OC3C(O)C(N)CC(N)C3OC3OC(CO)C(O)C(O)C3N)O[C@@H]2CO)C(N)C(O)C1O (some centres not stated),Potency,[9],inactive
O=C(Nc1ccc2c(c1)CCN(Cc1ncn[nH]1)C2)c1ccccc1-c1ccc(C(F)(F)F)cc1,Potency,[9],inactive
N#C/C(=C\c1ccc(O)c(O)c1)C(=O)c1ccc(O)c(O)c1,Potency,[9],inactive
CCNc1nc2c(ncn2[C@H]2C[C@H](O)[C@@H](CO)O2)c(=O)[nH]1,Potency,[9],inactive
CNC(=O)[C@H]1O[C@@H](n2cnc3c(NCc4cccc(I)c4)ncnc32)[C@H](O)[C@@H]1O,Potency,[9],inactive
CC[C@H]1OC(=O)[C@H](C)C(O[C@H]2C[C@@](C)(OC)[C@@H](O)[C@H](C)O2)[C@H](C)[C@@H](OC2O[C@H](C)C[C@H](N(C)C)[C@H]2O)[C@](C)(O)C[C@@H](C)CN(C)[C@H](C)[C@@H](O)[C@]1(C)O (some centres not stated),Potency,[9],inactive
O=C1NC(=O)c2c1c(-c1ccccc1)cc1[nH]c3ccc(O)cc3c21,Potency,[9],14.1 µM (active)
CC1(C)CCC=[N+]1[O-],Potency,[9],inactive
N#C/C(=C\c1ccc(-c2cc(Cl)ccc2Cl)o1)C(=O)Nc1cccc2ncccc12,Potency,[9],14.1 µM (active)
Oc1cc2c(cc1O)CN(C(=S)NCCc1ccc(Cl)cc1)CCC2,Potency,[9],inactive
C[N+]1(C)CCC(OC(=O)C(c2ccccc2)c2ccccc2)CC1,Potency,[9],inactive
O=C(c1ccc(OCCCc2cnc[nH]2)cc1)C1CC1,Potency,[9],inactive
CC(C)NC[C@@H](O)c1ccc(O)c(O)c1,Potency,[9],inactive
NCCCS(=O)(=O)O,Potency,[9],inactive
Cc1ccc(S(=O)(=O)/C=C/C#N)cc1,Potency,[9],12.6 µM (active)
NCCCCC(=O)O,Potency,[9],inactive
Fc1ccc2[nH]c(CN3CCN(c4ccccn4)CC3)cc2c1,Potency,[9],inactive
O=C(CCCCCN1CCN(c2ccccc2-c2ccccc2)CC1)NC1CCCc2ccccc21 (configuration not stated),Potency,[9],inactive
Cn1cc(C2=C(c3ccc(Cl)cc3Cl)C(=O)NC2=O)c2ccccc21,Potency,[9],inactive
Nc1ncnc2c1ncn2[C@@H]1O[C@H](COP(=O)(O)CP(=O)(O)OP(=O)(O)O)[C@@H](O)[C@H]1O,Potency,[9],inactive
CCCCCCCCCCCCCCCCCCN(CCCCCCCCCCCCCCCCCC)CCCN(CCO)CCO,Potency,[9],inactive
O=c1[nH]c2cc(C(F)(F)F)ccc2n1-c1cc(C(F)(F)F)ccc1O,Potency,[9],inactive
NC(CCCP(=O)(O)O)C(=O)O (configuration not stated),Potency,[9],inactive
CCCCCCCCc1ccc(-c2ccc(C(=O)O)cc2)cc1,Potency,[9],inactive
Cn1c(=O)c(-c2c(Cl)cccc2Cl)cc2cnc(Nc3ccc(N4CCOCC4)cc3)nc21,Potency,[9],0.631 µM (active)
CNC(=O)[C@H]1O[C@@H](n2cnc3c(NCc4ccc(N)cc4)ncnc32)[C@H](O)[C@@H]1O,Potency,[9],inactive
CN1C2CCC1CC(OC(=O)C(O)c1ccccc1)C2 (configuration not stated),Potency,[9],inactive
CC[C@H]1OC(=O)[C@H](C)[C@@H](O[C@H]2C[C@@](C)(OC)[C@@H](O)[C@H](C)O2)[C@H](C)[C@@H](O[C@@H]2O[C@H](C)C[C@H](NC)[C@H]2O)[C@](C)(O)C[C@@H](C)CN(C)[C@H](C)[C@@H](O)[C@]1(C)O,Potency,[9],inactive
COC(=O)c1c(C)[nH]c(C)c1C(=O)c1ccccc1Cc1ccccc1,Potency,[9],inactive
S=C(S)OC1CC2CC1C1CCCC21 (configuration not stated),Potency,[9],inactive
c1ccc(-c2ccccn2)nc1,Potency,[9],inactive
CC(C)(C)c1ccc(S(=O)(=O)/C=C/C#N)cc1,Potency,[9],7.08 µM (active)
